PubChem BioAssay (EPA / NIEHS)
Values joined by “and” are separate entries in the source; they are usually repeats but may differ in a detail not shown here. Identical values can stand only once. Inconclusive results are not listed. The source holds several records for some structures; these can differ, active in one and inactive in another. Active and inactive are the calls of the source. The calls were made as follows: active = hit-call score of the fitted dose curve at least 0.9, where 1 is the maximum; inconclusive = response in the unintended direction; inactive = score below 0.9.

What follows are compounds tested on Cytochrome P450 2B6 (Homo sapiens) (UniProt P20813) (assay: CLD_CYP2B6_6hr: CellzDirect (CLD) Gene Expression Assay for xenobiotic metabolism (CYP2B6) at 6 hours (AID 2283677);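 also: actives raise CYP2B6 transcript above DMSO baseline so AC50 marks an inducer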).
Method: CLD_6hr is a cell-based, multiplexed-readout assay that uses hepatocyte, a human liver primary cell, with measurements taken at 6 hours after chemical dosing in a 96-well plate.CLD_CYP2B6_6hr is one of 16 assay component(s) measured or calculated from the CLD_6hr assay. It is designed to make measurements of mRNA induction, a form of inducible reporter, as detected with chemiluminescence signals by Quantitative Nuclease Protection Assay (qNPA) technology.Data from the assay component CLD_CYP2B6_6hr was analyzed at the endpoint, CLD_CYP2B6_6hr, in the positive analysis fitting direction relative to DMSO as the negative control and baseline of activity. Using a type of inducible reporter, gain-of-signal activity can be used to understand changes in the reporter gene as they relate to the gene CYP2B6. Furthermore, this assay endpoint can be referred to as a primary readout. To generalize the intended target to other relatable targets, this assay endpoint is annotated to the cyp intended target family, where subfamily is xenobiotic metabolism.
Human hepatocyte cultures were treated daily for two consecutive days with fresh dosing solutions containing appropriate concentrations of the 320 ToxCast chemicals (chemical identities were blinded to CellzDirect and other ToxCast collaborators), vehicle control (0.2% DMSO), and positive control inducers as summarized in Table 1. Due to the large number of treatment groups and chemicals examined, the ToxCast chemicals were divided into two groups (spanning two independent cultures of hepatocytes from separate donor preparations (Hu778: ToxCast plates 1 and 2; Hu776: ToxCast plates 3 and 4). Each preparation of human hepatocyte cultures was treated with respective vehicle control, medium only control, set of six positive controls/reference chemicals for the five hepatic receptor pathways, and a subset of eight of the ToxCast chemicals (indoxacarb, pyrithiobac-sodium, norflurazon, cyhalofop-butyl, methomyl, thiram, acetochlor, and propiconazole). These replicate data, coupled with internal replicates designed within the blinded ToxCast chemical library, provided additional data to evaluate interindividual differences between hepatocyte preparations and their potential impact on chemical profiles.Cell morphology and integrity were evaluated using phase-contrast microscopy as an indicator of hepatocyte cell health (Tyson & Green, 1987). Cultures for each treatment group (i.e., media, vehicle [0.2% DMSO], positive control inducers [multiple concentrations], and the ToxCast chemicals [multiple concentrations]) were observed and cell morphology was assessed relative to vehicle control cultures at each harvest time point (0, 6, 24, or 48 h). […] Images were evaluated at the conclusion of the study to assess changes in cell integrity and account for the effects of chemical exposure on uncharacteristic changes in concentration-dependent gene expression profiles. The results from these determinations of apparent cytotoxicity were annotated (yes/no) alongside the corresponding qNPA data for reference.At the conclusion of each treatment period, hepatocyte cultures (96-well) were washed with 1 volume of HBSS, lysed by addition of 25 ul ArrayPlate lysis buffer (HTG, Tucson, AZ), and 70 ul/well of Denaturation Oil, denatured by incubation at 95C for 10 min, and frozen at approximately -70C until analysis by nuclease protection assay (qNPA) (Roberts et al., 2007). For qNPA analysis, cell lysates were thawed at 50C for approximately 30 min, qNPA probes were added, and samples were incubated at 95C for 10 min to begin the detection process by denaturing the target RNA, dissociating the duplexes and secondary structure hybridization. At the conclusion of the hybridization period, S1 nuclease reagent was added to each sample to digest all nonprotected nucleotides at 50C for 60-90 min. […]

SMILES	AC50	outcome
Fc1ccc(Oc2ccnc3cc(Cl)cc(Cl)c23)cc1	20 µM (active)	–
CO/C=C(/C(=O)OC)c1ccccc1Oc1cc(Oc2ccccc2C#N)ncn1	1 µM (active)	–
O=C(O)c1nc(Cl)ccc1Cl	–	inactive
CC(C)C1(C)N=C(c2nc3ccccc3cc2C(=O)O)NC1=O (stereo not given)	–	inactive
O=C(O)COc1nc(Cl)c(Cl)cc1Cl	–	inactive
CON(C)C(=O)Nc1ccc(Cl)c(Cl)c1	1.83 µM (active)	–
COc1cnc(OC)n2nc(NS(=O)(=O)c3c(OCC(F)F)cccc3C(F)(F)F)nc12	–	inactive
O=C(Nc1ccccc1)Nc1ccnc(Cl)c1	20 µM (active)	–
Oc1ccccc1-c1ccccc1	–	inactive
CC1=C(C(=O)Nc2ccccc2)SCCO1	15.2 µM (active)	–
N#Cc1nn(-c2c(Cl)cc(C(F)(F)F)cc2Cl)c(N)c1S(=O)C(F)(F)F (stereo not given)	2.91 µM (active)	–
COP(=S)(OC)Oc1nc(Cl)c(Cl)cc1Cl	6.24 µM (active)	–
COC(=O)C(C)Oc1ccc(Oc2ccc(Cl)cc2Cl)cc1 (stereo not given)	3.09 µM (active) and 7.54 µM (active)	inactive
OC(c1ccc(Cl)cc1)(c1cncnc1)c1ccccc1Cl (stereo not given)	0.442 µM (active)	–
CCON=C(CC)C1=C(O)CC(c2c(C)cc(C)cc2C)CC1=O (stereo not given)	–	inactive
CCNc1nc(Cl)nc(NCC)n1	7.74 µM (active)	–
C#CCOS(=O)OC1CCCCC1Oc1ccc(C(C)(C)C)cc1 (stereo not given)	1.9 µM (active)	–
CCCCNC(=O)OCC#CI	0.838 µM (active)	inactive
COc1nc(C)nc(NC(=O)NS(=O)(=O)c2ccccc2Cl)n1	–	inactive

SMILES	AC50	outcome
CCCCC(CC)COC(=O)c1ccccc1C(=O)OCC(CC)CCCC (stereo not given)	4.09 µM (active)	–
N#Cc1cc(Br)c(O)c(Br)c1	–	inactive
COc1nc(C)nc(NC(=O)NS(=O)(=O)c2ccccc2CCC(F)(F)F)n1	3.21 µM (active) and 1.89 µM (active)	–
C=CCC1=C(C)[C@@H](OC(=O)[C@@H]2[C@@H](C=C(C)C)C2(C)C)CC1=O	5.86 µM (active)	–
CCCCNC(=O)n1c(NC(=O)OC)nc2ccccc21	4.17 µM (active)	–
CCc1nn(C)c(C(=O)NCc2ccc(C(C)(C)C)cc2)c1Cl	–	inactive
C=CCC1=C(C)C(OC(=O)C2C(C=C(C)C)C2(C)C)CC1=O (stereo not given)	2.82 µM (active)	–
COc1ccc(C(c2ccc(OC)cc2)C(Cl)(Cl)Cl)cc1	7.31 µM (active)	–
CNC(=S)S	–	inactive
CCNc1nc(Cl)nc(NC(C)C)n1	2.99 µM (active)	–
CNC(=O)ON=CC(C)(C)SC	–	inactive
Cc1c(F)c(F)c(COC(=O)C2C(/C=C(\Cl)C(F)(F)F)C2(C)C)c(F)c1F (stereo not given)	20 µM (active)	–
CCCC1COC(Cn2cncn2)(c2ccc(Cl)cc2Cl)O1 (stereo not given)	0.759 µM (active)	–
CC(Oc1ccc(Cl)cc1Cl)C(=O)O (stereo not given)	–	inactive
CC(C)Oc1cc(-n2nc(C(C)(C)C)oc2=O)c(Cl)cc1Cl	1.9 µM (active)	–
CCOC(=O)CC(SP(=S)(OC)OC)C(=O)OCC (stereo not given)	–	inactive
CCOC(=O)C(Cl)Cc1cc(-n2nc(C)n(C(F)F)c2=O)c(F)cc1Cl (stereo not given)	3.01 µM (active)	–
COc1nc(NC(C)C)nc(NC(C)C)n1	4.18 µM (active)	–
Cc1ccc(-c2c(Cl)nc(C#N)n2S(=O)(=O)N(C)C)cc1	1.88 µM (active)	–
